In PubChem BioAssay AID1159580 (chemical genetic matrix, 2015):
Screen size: about 5,500 compounds; about 2,000 (36%) were called active. Another 18% or so got no clear call; they are omitted. Rule as the data show it: active = normalized growth mostly below about 0.91 (no sharp cut-off); inconclusive = no clear call, values can overlap the other calls; inactive = mostly above about 0.92. The list shows a part of the results.

Experiment: chemical genetic growth profiling, strain panel (AID 1159580);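 also: tested at 20 µM; growth read once vehicle control cultures reached saturation at 30 °C; 1 = growth at the plate median or of vehicle wells; lower values mean less growth of the strain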
Conditions: S. cerevisiae deletion strains, growth OD

Measured: normalized growth

CC1(C)CC(=O)c2c(S(C)(=O)=O)sc(Br)c2C1
inactive: locus YAL013W, strain DEP1, hits give low values 0.951 | locus YBR229C, strain ROT2, hits give low values 1.01 | locus YDL101C, strain DUN1, hits give low values 0.995 | locus YDR150W, strain NUM1, hits give low values 0.965 | locus YEL061C, strain CIN8, hits give low values 0.988 | locus YGR078C, strain PAC10, hits give low values 1.02 | locus YGR229C, strain SMI1, hits give low values 0.981 | locus YHR030C, strain SLT2, hits give low values 0.921 | locus YHR087W, strain rtc3, hits give low values 1.02 | locus YJR043C, strain POL32, hits give low values 1.03 | locus YJR075W, strain HOC1, hits give low values 1.03 | locus YKL190W, strain CNB1, hits give low values 0.998 | locus YLR039C, strain RIC1, hits give low values 0.91 | locus YLR058C, strain SHM2 (second series), hits give low values 1.01 | locus YLR085C, strain ARP6, hits give low values 0.881 | locus YLR262C, strain YPT6, hits give low values 0.907 | locus YML094W, strain GIM5, hits give low values 0.977 | locus YMR219W, strain ESC1, hits give low values 0.993 | locus YMR263W, strain SAP30, hits give low values 0.983 | locus YNL153C, strain GIM3, hits give low values 1.02 | locus YNL298W, strain CLA4 (second series), hits give low values 0.98 | locus YNL322C, strain KRE1, hits give low values 1 | locus YNR030W, strain Alg12, hits give low values 1 | locus YPL055C, strain LGE1, hits give low values 0.924 | locus YPL241C, strain CIN2, hits give low values 0.954 | locus YPR135W, strain CTF4, hits give low values 0.96
